Measured values from PubChem BioAssay (Tox21).
Values without a mark were called inactive. Inconclusive results are not listed. Where a call stands in place of a potency, no number is given. The source made the active and inactive calls. Unless noted, the call rests on the fitted dose curve.

Legend:
[1] = Nuclear factor erythroid 2-related factor 2/antioxidant responsive element (Nrf2/ARE) small molecule agonists: qHTS cell viability counter screen in human keratinocytes (AID 1919968; active means well fitted curve in the direction sought with a large enough effect in the repeat runs; an effect the other way counts as inactive or inconclusive; further: nearly all actives have a fitted effect of over 55% in size; further: potency means the concentration at half of the fitted maximal effect)
Method in brief: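 After a 5 h attachment period, ARE-reporter keratinocytes were dosed with compounds in DMSO and then cultured 23 h at 37 C. Cell viability came from CellTiter-Fluor signal read after a further 1 h.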

[2] = biological target: KiSS-1 receptor (Homo sapiens) (UniProt Q969F8); experiment: Human kisspeptin (KISS1R) small molecule agonists, calcium flux assay in KISS1R-HEK293 cells (AID 1920064; active means well fitted curve in the direction sought with a large enough effect in the repeat runs; an effect the other way counts as inactive or inconclusive)
KiSS-1 receptor (Homo sapiens), sequence (Q969F8 whole entry, looked up): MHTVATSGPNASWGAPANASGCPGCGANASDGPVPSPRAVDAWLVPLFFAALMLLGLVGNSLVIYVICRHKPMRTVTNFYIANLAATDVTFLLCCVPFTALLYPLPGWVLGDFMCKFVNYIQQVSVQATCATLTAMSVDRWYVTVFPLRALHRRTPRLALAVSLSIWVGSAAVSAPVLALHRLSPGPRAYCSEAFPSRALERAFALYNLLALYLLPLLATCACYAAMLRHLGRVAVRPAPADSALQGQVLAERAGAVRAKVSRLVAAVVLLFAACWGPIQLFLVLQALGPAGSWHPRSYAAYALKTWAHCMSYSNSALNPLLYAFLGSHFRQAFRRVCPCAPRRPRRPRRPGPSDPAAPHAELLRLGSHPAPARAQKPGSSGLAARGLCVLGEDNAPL
Method in brief: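 Kinetic calcium assay, 1 s sampling over 3 min at Ex/Em 480/540, in HEK293 cells engineered with human KISS1R; compounds delivered in DMSO after 1 h dye loading.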

[3] = G protein-coupled receptor (GPCR) small molecule agonists, calcium flux assay: HEK293 wild type cell line counter screen (AID 1920065)
Method in brief: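 Calcium-sensitive dye, loaded 1 h at 37 C into cells cultured 18 h, reports compound-evoked calcium release as fluorescence (Ex/Em 480/540), measured over 3 min. Agonist mode; 15-point titrations, triplicate.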

[4] = p53 small molecule agonists, cell-based qHTS assay with human liver microsomes (AID 1963577)
Method in brief: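 Compounds act here after metabolic activation: human liver microsomes and NADPH, both at 0.5 mg/mL final, were co-added to p53RE-bla cells. Incubation ran 16 h at 37 C, followed by LiveBLAzer detection.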

[5] = p53 small molecule agonists, cell-based qHTS assay with rat liver microsomes (AID 1963578)
Method in brief: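 Read-out is beta-lactamase reporter fluorescence (LiveBLAzer, 2 h, room temperature, dark) in p53RE-bla cells treated 16 h at 37 C with compound, rat liver microsomes and NADPH, both 0.5 mg/mL final.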

[6] = p53 small molecule agonists, cell-based qHTS assay with human liver microsomes: qHTS cell viability counter screen (AID 1963579); further: nearly all actives have a fitted effect of over 45% in size; further: potency means the concentration at half of the fitted maximal effect
Method in brief: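 Cells carrying the p53 response-element beta-lactamase reporter are treated for 16 h at 37 C with test compounds in the presence of human liver microsomes and NADPH (both 0.5 mg/mL final); ATP-based CellTiter-Glo luminescence then reports viability.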

[7] = p53 small molecule agonists, cell-based qHTS assay with rat liver microsomes: qHTS cell viability counter screen (AID 1963580); further: nearly all actives have a fitted effect of over 45% in size
Method in brief: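 HCT-116 p53RE-bla, 4,000 cells/well, 5 h pre-incubation; cpd + rat liver microsomes 0.5 mg/mL + NADPH 0.5 mg/mL (final); 16 h, 37 C; CellTiter-Glo, 30 min RT; luminescence.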

[8] = p53 small molecule agonists, cell-based qHTS assay (AID 1963582; active means well fitted activation curve with a large enough effect in the signal ratio in the repeat runs, not every such curve was filed as active; the % refers to the signal ratio)
Method in brief: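 In this cell-based concentration-response screen, a p53 response element drives beta-lactamase; cells received DMSO-borne compounds after 5 h culture and were incubated a further 16 h before FRET substrate development.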

[9] = biological target: 5-hydroxytryptamine receptor 2A (Homo sapiens) (UniProt P28223); experiment: 5-hydroxytryptamine receptor 2A (HTR2A) small molecule agonists, cell-based qHTS assay (AID 1963587); further: nearly all actives have a fitted effect of over 30% in size; further: potency means the concentration at half of the fitted maximal effect
5-hydroxytryptamine receptor 2A (Homo sapiens), sequence (P28223 whole entry, looked up): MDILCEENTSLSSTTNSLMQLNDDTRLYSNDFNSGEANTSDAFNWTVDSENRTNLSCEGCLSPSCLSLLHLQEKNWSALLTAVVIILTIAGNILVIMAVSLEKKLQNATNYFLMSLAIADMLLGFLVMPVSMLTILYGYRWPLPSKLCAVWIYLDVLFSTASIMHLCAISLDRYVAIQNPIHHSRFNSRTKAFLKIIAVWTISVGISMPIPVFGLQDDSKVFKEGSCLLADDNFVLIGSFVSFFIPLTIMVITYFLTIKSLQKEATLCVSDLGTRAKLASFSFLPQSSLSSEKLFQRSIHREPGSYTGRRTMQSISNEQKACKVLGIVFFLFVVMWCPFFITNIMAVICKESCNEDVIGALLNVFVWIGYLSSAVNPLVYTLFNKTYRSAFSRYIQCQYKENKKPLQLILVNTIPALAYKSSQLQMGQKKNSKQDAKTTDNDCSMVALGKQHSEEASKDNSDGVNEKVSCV
Method in brief: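 Kinetic calcium-flux fluorescence (2 min, 1 sec intervals) after compound addition in agonist mode. HTR2A-CHO cells were cultured 18 h, then dye-loaded 1 h at 37 C.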

[10] = biological target: Muscarinic acetylcholine receptor M1 (Homo sapiens) (UniProt P11229); experiment: Cholinergic receptor muscarinic 1 (CHRM1) small molecule antagonists, cell-based qHTS assay (AID 1963588); further: nearly all actives have a fitted effect of over 40% in size
Muscarinic acetylcholine receptor M1 (Homo sapiens), sequence (P11229 whole entry, looked up): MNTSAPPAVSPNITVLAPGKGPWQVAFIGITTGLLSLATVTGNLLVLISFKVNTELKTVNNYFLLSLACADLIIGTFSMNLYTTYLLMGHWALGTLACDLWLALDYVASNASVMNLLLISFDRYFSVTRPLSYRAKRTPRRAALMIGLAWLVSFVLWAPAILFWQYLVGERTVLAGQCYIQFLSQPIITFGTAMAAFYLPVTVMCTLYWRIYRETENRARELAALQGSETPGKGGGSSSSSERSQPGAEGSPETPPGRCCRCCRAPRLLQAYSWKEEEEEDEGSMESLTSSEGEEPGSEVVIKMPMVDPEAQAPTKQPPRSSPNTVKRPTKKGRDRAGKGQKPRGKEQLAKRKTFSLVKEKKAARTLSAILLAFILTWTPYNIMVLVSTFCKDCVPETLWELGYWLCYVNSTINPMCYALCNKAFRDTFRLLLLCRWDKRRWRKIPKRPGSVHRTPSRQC
Method in brief: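 CHRM1-CHO calcium-flux assay, antagonist mode. Cells were seeded 18 h, dye-loaded 1 h at 37 C and given compound for 5 min at RT, then acetylcholine was added at 50nM. FDSS fluorescence was read 3 min; 15 concentrations, three runs.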

[11] = biological target: Muscarinic acetylcholine receptor M1 (Homo sapiens) (UniProt P11229); experiment: Cholinergic receptor muscarinic 1 (CHRM1) small molecule agonists, cell-based qHTS assay (AID 1963589); further: nearly all actives have a fitted effect of over 35% in size
Method in brief: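 Measures agonist-induced intracellular calcium rise. Stable human CHRM1 CHO line, 1 h dye load at 37 C, compounds from DMSO, kinetic fluorescence read.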

[12] = cAMP Responsive Elements (CRE) small molecule agonists, cell-based qHTS assay (AID 1963590)
Method in brief: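 A CRE-responsive beta-lactamase reporter in HEK 293T cells was used. Treatment ran 3 h at 37 C; detection used LiveBLAzer B/G FRET substrate for 2 h at room temperature.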

[13] = cAMP Responsive Elements (CRE) small molecule antagonists, cell-based qHTS assay (AID 1963591; active means well fitted inhibition curve with a large enough effect in the signal ratio in the repeat runs, not every such curve was filed as active; the % refers to the signal ratio)
Method in brief: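 HEK293T cells carrying a CRE-driven beta-lactamase reporter receive compound and NKH477 (0.25 uM final) for 3 h. Fluorescence from LiveBLAzer B/G FRET substrate is read after 2 h at room temperature.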

[14] = biological target: Beta-2 adrenergic receptor (Homo sapiens) (UniProt P07550); experiment: Adrenergic beta2 receptor (ADRB2) small molecule antagonists, cell-based qHTS assay (AID 1963592); further: series mostly up to about 92 µM; nearly all actives have a fitted effect of over 50% in size
Beta-2 adrenergic receptor (Homo sapiens), sequence (P07550 whole entry, looked up): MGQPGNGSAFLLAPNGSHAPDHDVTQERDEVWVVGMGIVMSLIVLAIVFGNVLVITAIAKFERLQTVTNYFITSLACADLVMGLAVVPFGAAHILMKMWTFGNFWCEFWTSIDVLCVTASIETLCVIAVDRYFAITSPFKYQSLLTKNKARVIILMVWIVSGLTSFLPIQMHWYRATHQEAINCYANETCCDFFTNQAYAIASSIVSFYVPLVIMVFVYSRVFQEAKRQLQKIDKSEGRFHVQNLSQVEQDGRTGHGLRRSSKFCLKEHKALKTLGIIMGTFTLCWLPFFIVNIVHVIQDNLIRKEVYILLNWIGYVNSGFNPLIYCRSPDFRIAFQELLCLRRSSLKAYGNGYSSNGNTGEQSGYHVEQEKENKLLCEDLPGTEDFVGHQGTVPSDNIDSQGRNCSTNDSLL
Method in brief: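 Cells (CHO, stable ADRB2 overexpression) incubated 18-20hr at 37C; compounds added from DMSO; agonist mix (1nM isoproterenol, 100uM IBMX, 25uM Ro-20-1724) added; 0.5hr RT; d2-cAMP and anti-cAMP-cryptate added; 1hr RT; 665/615 nm read.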

[15] = biological target: D(2) dopamine receptor (Homo sapiens) (UniProt P14416); experiment: Dopamine D2 receptor (DRD2) small molecule agonists, cell-based qHTS assay (AID 1963594); further: nearly all actives have a fitted effect of over 35% in size
D(2) dopamine receptor (Homo sapiens), sequence (P14416 whole entry, looked up): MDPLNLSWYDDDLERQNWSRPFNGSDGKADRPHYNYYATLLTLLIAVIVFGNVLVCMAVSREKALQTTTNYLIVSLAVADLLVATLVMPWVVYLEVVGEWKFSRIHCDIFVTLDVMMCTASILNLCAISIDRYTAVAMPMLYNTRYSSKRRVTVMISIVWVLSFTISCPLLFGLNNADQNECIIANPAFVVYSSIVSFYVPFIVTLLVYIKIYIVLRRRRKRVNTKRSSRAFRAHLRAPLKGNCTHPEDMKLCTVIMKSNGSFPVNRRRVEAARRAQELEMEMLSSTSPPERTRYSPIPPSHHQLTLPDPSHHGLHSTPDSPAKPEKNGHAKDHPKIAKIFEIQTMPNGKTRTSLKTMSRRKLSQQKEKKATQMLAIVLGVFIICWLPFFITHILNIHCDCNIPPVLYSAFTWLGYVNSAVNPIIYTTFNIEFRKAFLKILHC
Method in brief: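 cAMP accumulation in DRD2-HEK293 cells measured by HTRF after 1 h detection; compounds added 10 min before NKH477 (200nM […]) forskolin-analogue stimulation, 30 min at room temperature, with Ro20-1724 present at 0.1 mM final.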

[16] = biological target: D(2) dopamine receptor (Homo sapiens) (UniProt P14416); experiment: Dopamine D2 receptor (DRD2) small molecule antagonists, cell-based qHTS assay (AID 1963595; active means well fitted inhibition curve with a large enough effect in the signal ratio in the repeat runs, with a control signal flat; the % refers to the signal ratio; further: potency means the concentration at half of the fitted maximal effect)
Method in brief: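 Readout: HTRF cAMP, cAMP-d2 competing with cellular cAMP for anti-cAMP cryptate, read after 1 h. Cells: DRD2-HEK293. Conditions: 0.1 mM Ro20-1724, 12 nM quinpirole, 200 nM NKH477, 30 min RT.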

[17] = p53 small molecule agonists, cell-based qHTS assay: qHTS cell viability counter screen (AID 1963581); further: nearly all actives have a fitted effect of over 45% in size; further: potency means the concentration at half of the fitted maximal effect
Method in brief: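 Following 5 h attachment, HCT-116 p53RE-bla cells took up compound for 16 h at 37 C; the reporter was read with B/G FRET substrate (2 h RT), and viability then via CellTiter-Glo ATP luminescence.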

[18] = biological target: 5-hydroxytryptamine receptor 2A (Homo sapiens) (UniProt P28223); experiment: 5-hydroxytryptamine receptor 2A (HTR2A) small molecule antagonists, cell-based qHTS assay (AID 1963586); further: nearly all actives have a fitted effect of over 45% in size; further: potency means the concentration at half of the fitted maximal effect
Method in brief: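 Antagonist-mode intracellular calcium assay: DOI (4 nM) added after 5 min compound pre-incubation at room temperature to dye-loaded HTR2A-CHO cells. Fluorescence followed for 3 min, sampled every second.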

[19] = biological target: Beta-2 adrenergic receptor (Homo sapiens) (UniProt P07550); experiment: Adrenergic beta2 receptor (ADRB2) small molecule agonists, cell-based qHTS assay (AID 1963593);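 further: CHO cells stably overexpressing human ADRB2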
Method in brief: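 CHO cells stably over-expressing ADRB2 were plated overnight at 37C, then dosed with compounds plus a stimulation mix containing 100uM IBMX and 25uM Ro-20-1724 for 0.5hr at room temperature. cAMP was measured by HTRF competition, 1hr.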

SMILES | Potency [1] | Potency [2] | Potency [3] | Potency [4] | Potency [5] | Potency [6] | Potency [7] | Potency [8] | Potency [9] | Potency [10] | Potency [11] | Potency [12] | Potency [13] | Potency [14] | Potency [15] | Potency [16] | Potency [17] | Potency [18] | Potency [19]
CCCCCCCCCCC1CO1 (centres undefined) | inactive | inactive | inactive | inactive | inactive | inactive | inactive | inactive | inactive | inactive | inactive | inactive | inactive | inactive | inactive | inactive | – | – | –
CCCCCCOc1ccccc1C(N)=O | inactive | inactive | inactive | inactive | inactive | inactive | inactive | – | – | inactive | inactive | inactive | inactive | inactive | inactive | inactive | inactive | inactive | –
Cc1cc(O)c(C(C)C)cc1Cl | inactive | inactive | inactive | inactive | – | inactive | inactive | inactive | inactive | inactive | inactive | inactive | – | – | inactive | inactive | inactive | inactive | inactive
CCCCCC(C)OC(=O)COc1ccc(Cl)c2cccnc12 (centres undefined) | inactive | inactive | inactive | inactive | inactive | – | inactive | inactive | inactive | inactive | inactive | – | inactive | inactive | inactive | inactive | – | – | inactive
CCOc1nc2cccc(C(=O)OC(C)OC(=O)OC3CCCCC3)c2n1Cc1ccc(-c2ccccc2-c2nn[nH]n2)cc1 (centres undefined) | 48.5 µM (active) | – | inactive | inactive | inactive | 12.9 µM (active) | – | – | – | inactive | inactive | – | – | inactive | inactive | inactive | 14.5 µM (active) | inactive | inactive
O=C(Cl)c1ccc(F)c(Cl)c1 | inactive | – | inactive | inactive | inactive | inactive | inactive | inactive | inactive | inactive | inactive | inactive | inactive | inactive | inactive | inactive | inactive | inactive | –
Nc1ccc(C(=O)Nc2ccccc2N)cc1 | inactive | inactive | inactive | inactive | inactive | inactive | inactive | inactive | – | inactive | inactive | inactive | – | inactive | – | inactive | inactive | inactive | –
NCc1cccc(C2CCN(C(=O)c3ccc(C#Cc4ccccc4F)o3)CC2)c1 | 54.5 µM (active) | inactive | inactive | – | – | inactive | – | – | 21.9 µM (active) | – | inactive | – | – | – | – | 54.5 µM (active) | – | – | –
C[C@H](CCC(=O)O)[C@H]1CC[C@H]2[C@@H]3[C@H](O)C[C@@H]4C[C@H](O)CC[C@]4(C)[C@H]3CC[C@]12C | inactive | inactive | – | inactive | inactive | inactive | inactive | inactive | – | inactive | – | – | – | inactive | inactive | inactive | inactive | – | –
CCCCC[C@H](O)/C=C/[C@H]1[C@H](O)CC(=O)[C@@H]1C/C=C\CCCC(=O)O | inactive | inactive | inactive | inactive | – | – | inactive | – | inactive | inactive | inactive | – | – | inactive | – | – | – | inactive | –
CCCCN1C(=O)[C@@H]([C@H](O)C2CCCCC2)NC(=O)C12CCN(Cc1ccc(Oc3ccc(C(=O)O)cc3)cc1)CC2 | inactive | inactive | inactive | – | inactive | inactive | inactive | – | 24.5 µM (active) | inactive | – | – | – | inactive | – | inactive | – | – | –
O=C(Cl)c1ccc(Cl)cc1Cl | inactive | – | inactive | inactive | inactive | inactive | inactive | inactive | – | inactive | inactive | inactive | inactive | inactive | inactive | – | inactive | – | inactive
CSc1c(Cl)c(Cl)c(Cl)c(Cl)c1Cl | inactive | inactive | inactive | – | – | inactive | inactive | inactive | inactive | inactive | inactive | – | inactive | inactive | inactive | inactive | inactive | – | inactive
COc1ccc2cc(CCC(C)=O)ccc2c1 | inactive | inactive | inactive | inactive | inactive | – | inactive | inactive | – | – | – | inactive | inactive | inactive | inactive | inactive | – | – | inactive
Cc1cccc(N(C)C(=S)Oc2ccc3c(c2)C2CCC3C2)c1 (centres undefined) | inactive | inactive | inactive | – | – | inactive | inactive | inactive | inactive | inactive | inactive | – | inactive | inactive | inactive | inactive | inactive | 1.63 µM (active) | inactive
CCOc1ccc2nc(N)sc2c1 | inactive | inactive | inactive | – | – | – | – | – | inactive | inactive | inactive | inactive | inactive | inactive | inactive | inactive | inactive | inactive | –
C[C@@H]1C[C@H]2[C@@H]3C[C@H](F)C4=CC(=O)C=C[C@]4(C)[C@@]3(F)[C@@H](O)C[C@]2(C)[C@@]1(O)C(=O)CO | inactive | inactive | inactive | – | – | inactive | inactive | – | inactive | inactive | inactive | inactive | inactive | inactive | inactive | inactive | – | inactive | inactive
O=C[C@@H](O)[C@H](O)[C@H](O)CO | inactive | inactive | inactive | inactive | – | inactive | inactive | inactive | inactive | inactive | inactive | inactive | inactive | inactive | inactive | inactive | inactive | inactive | inactive
C[C@H]1[C@H](NC(=O)/C(=N/OC(C)(C)C(=O)O)c2csc(N)n2)C(=O)N1S(=O)(=O)O (stereo in doubt) | inactive | inactive | inactive | – | inactive | inactive | inactive | inactive | – | – | – | inactive | inactive | inactive | – | inactive | inactive | – | –
